Some test systems named below: SK-MEL-2 melanoma; EKVX NSCLC; SN12C renal; UO-31 renal; TK-10 renal; ACHN renal; CAKI-1 renal; A498 renal; CCRF-CEM leukemia; MOLT-4 leukemia; SR leukemia; RPMI-8226 leukemia; OVCAR-8 ovarian; OVCAR-5 ovarian; OVCAR-4 ovarian; SK-OV-3 ovarian; IGROV1 ovarian; OVCAR-3 ovarian; HS 578T breast; NCI/ADR-RES ovarian.
Common to all, as to assay: NCI-60 one-dose screen, 48 h (100 = growth as untreated, 0 = no growth, -100 = all killed)
Common to all, as to conditions: 10 µM unless noted

Compounds without any hit were thinned out: in the full panel of roughly 83,000, 20% have a hit.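 Negative percent growth values reflect cell death: -40 means 40% of the cells present at the start died, and -100 means all died.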 Unmarked numbers belong to inactive results. Calls of active or inactive are those of the source. How the source made its calls: active means growth percent below 10; inactive means the rest.

Take `CC1(C)CC[C@]23CC[C@]4(C)[C@H](CC[C@@H]5[C@@]6(C)C/C(=C/c7ccncc7)C(=O)C(C)(C)[C@@H]6CC[C@]54C)[C@H]2[C@H]1OC3`: the growth in the assay on SK-MEL-2 melanoma is 80.9%; in the assay with EKVX NSCLC, 92.3%; with SN12C renal, 76.7%; in the assay on UO-31 renal it was 57.1%; in the assay with TK-10 renal, 97%; in the assay with ACHN renal, 91%. Also, the growth with CAKI-1 renal is 66.4%; with A498 renal, -3.63% (active); in the assay with CCRF-CEM leukemia, 44.3%; in the assay on MOLT-4 leukemia, 50.4%; in the assay on SR leukemia, 56.5%; in the assay with RPMI-8226 leukemia, 50%. For the same molecule, the growth in the assay on OVCAR-8 ovarian is 75.1%; in the assay with OVCAR-5 ovarian, 89.8%; in the assay with OVCAR-4 ovarian, 92.2%; with SK-OV-3 ovarian, 94.7%; in the assay with IGROV1 ovarian it was 80.5%; in the assay with OVCAR-3 ovarian, 84.4%. Moreover, the results for the growth in the assay on HS 578T breast and in the assay with NCI/ADR-RES ovarian were 84.9% and 97.8%, respectively.
As for `COC(=O)C(Cc1ccccc1)NC(=O)c1ccc(NC(=O)c2[nH]c(C)c(Cl)c2Cl)c(OC(C)C)c1` (stereo not drawn), the growth was 105% in the assay with SK-MEL-2 melanoma; 101% in the assay with EKVX NSCLC; 16% with SN12C renal; 94.8% in the assay with UO-31 renal; 53.5% in the assay on TK-10 renal; 40.3% in the assay with ACHN renal. Further, the growth in the assay with CAKI-1 renal is 90%; in the assay with A498 renal it was 86.8%; in the assay with CCRF-CEM leukemia, 73.2%; with MOLT-4 leukemia it was 84.9%; in the assay with SR leukemia, 17.4%; in the assay on RPMI-8226 leukemia, 57.9%. The growth was -29.8% (active) in the assay on OVCAR-8 ovarian; 93.2% in the assay on OVCAR-5 ovarian; 39.7% in the assay with OVCAR-4 ovarian; 99.1% in the assay with SK-OV-3 ovarian; 83.1% in the assay on IGROV1 ovarian; 12.9% with OVCAR-3 ovarian. The values for the growth in the assay with HS 578T breast and in the assay on NCI/ADR-RES ovarian were 62.1% and 31.4%, respectively.
With `COc1cccc(/C=C/C(=O)c2cc3c(N)c(C(=O)Nc4cccc5ccccc45)sc3nc2C)c1`, the growth is 24.2% in the assay with SK-MEL-2 melanoma; 39.9% with EKVX NSCLC; -27.9% (active) in the assay on SN12C renal; 16.9% in the assay on UO-31 renal; 32% with TK-10 renal; 35% in the assay on ACHN renal. Moreover, the growth is 17.2% with CAKI-1 renal; 4.07% (active) in the assay on A498 renal; 7.04% (active) in the assay on CCRF-CEM leukemia; 16.8% in the assay with MOLT-4 leukemia; 12.5% in the assay with SR leukemia; -18.9% (active) with RPMI-8226 leukemia. The growth with OVCAR-8 ovarian is 3.72% (active); in the assay with OVCAR-5 ovarian, 15.8%; with OVCAR-4 ovarian, 56.8%; in the assay with SK-OV-3 ovarian, 56.2%; in the assay with IGROV1 ovarian it was -3.98% (active); in the assay on OVCAR-3 ovarian it was -17% (active). The growth was 15% in the assay with HS 578T breast and 4.18% (active) with NCI/ADR-RES ovarian.
With `CCOC(=O)C(=CNc1cnc(Nc2ccc(N3CCOCC3)cc2)nc1Oc1ccc(OC)cc1)C(=O)OCC`, the growth in the assay with SK-MEL-2 melanoma was 91.8%; in the assay with EKVX NSCLC, 87.1%; in the assay on SN12C renal, 26.6%; with UO-31 renal it was 11.3%; in the assay on TK-10 renal, -26% (active); with ACHN renal, 19%. For the same molecule, the growth in the assay with CAKI-1 renal is 25.1%; in the assay on A498 renal it was 42.1%; in the assay on CCRF-CEM leukemia it was 37.7%; in the assay with MOLT-4 leukemia it was 60.5%; with SR leukemia it was 31.6%; in the assay on RPMI-8226 leukemia it was 42.2%. For the same molecule, the growth is 43.1% in the assay with OVCAR-8 ovarian; 71.5% with OVCAR-5 ovarian; -43.1% (active) with OVCAR-4 ovarian; 55.5% in the assay with SK-OV-3 ovarian; 26.8% in the assay on IGROV1 ovarian; -9.17% (active) in the assay with OVCAR-3 ovarian. The growth is 35% in the assay with HS 578T breast and 54.4% in the assay on NCI/ADR-RES ovarian.
As to `CN1CCN(CC(=O)Nc2ccc3ncnc(Nc4ccc(Oc5cccc(C(F)(F)F)c5)c(Cl)c4)c3c2)CC1`, the growth in the assay with SK-MEL-2 melanoma is -15.5% (active); with EKVX NSCLC, 31.1%; in the assay on SN12C renal, 51.3%; with UO-31 renal it was 21.7%; with TK-10 renal it was 41.6%; in the assay on ACHN renal, -63.2% (active). The growth in the assay with CAKI-1 renal is -18.7% (active); with A498 renal it was 36.3%; with CCRF-CEM leukemia it was 6.92% (active); in the assay on MOLT-4 leukemia it was -7.18% (active); in the assay with SR leukemia it was -6.28% (active); in the assay with RPMI-8226 leukemia, -12.7% (active). Also, the growth in the assay with OVCAR-8 ovarian is 20.9%; in the assay with OVCAR-5 ovarian it was 52.9%; in the assay on OVCAR-4 ovarian, -18.8% (active); with SK-OV-3 ovarian it was 23.2%; in the assay on IGROV1 ovarian, -44.6% (active); in the assay on OVCAR-3 ovarian it was 4.81% (active). The values for the growth with HS 578T breast and in the assay with NCI/ADR-RES ovarian were -12% (active) and 46.1%, respectively.
For the molecule `CN1CCN(CCCOc2cccc3nc(Nc4ccc(F)c(F)c4)ccc23)CC1`, the growth in the assay on SK-MEL-2 melanoma is -49.7% (active); in the assay with EKVX NSCLC, 34%; in the assay with SN12C renal it was 24.4%; in the assay on UO-31 renal, -54.3% (active); in the assay on TK-10 renal it was -4.13% (active); with ACHN renal it was -31.4% (active). In addition, the growth in the assay with CAKI-1 renal is -29.1% (active); in the assay with A498 renal, 33.6%; in the assay with CCRF-CEM leukemia, -26.9% (active); in the assay with MOLT-4 leukemia, -38.4% (active); in the assay on SR leukemia it was 0.217% (active); in the assay on RPMI-8226 leukemia, -14.5% (active). Also, the growth in the assay with OVCAR-8 ovarian is 24.5%; with OVCAR-5 ovarian, -20.9% (active); in the assay with OVCAR-4 ovarian, 39.3%; in the assay with SK-OV-3 ovarian it was 24.2%; with IGROV1 ovarian, -12.4% (active); with HS 578T breast, 16.8%. The growth in the assay with NCI/ADR-RES ovarian is 12.1%.
In the case of `C=CN(C(=O)N1CCN(c2cc3c(cc2F)c(=O)c(C(=O)O)cn3C2CC2)CC1)c1nc(-c2ccc(OC)cc2)cs1`, the growth was 18.4% in the assay with SK-MEL-2 melanoma; 23.7% in the assay with EKVX NSCLC; 11.3% with SN12C renal; 15.5% in the assay with UO-31 renal; 42.8% in the assay with TK-10 renal; 23.6% with ACHN renal. In addition, the growth in the assay with CAKI-1 renal was 17.3%; in the assay with A498 renal it was 8.44% (active); in the assay on CCRF-CEM leukemia, 8.17% (active); with MOLT-4 leukemia it was 18%; in the assay on SR leukemia, 20.4%; in the assay with RPMI-8226 leukemia, -6.11% (active). The growth in the assay with OVCAR-8 ovarian was 14.3%; in the assay on OVCAR-5 ovarian it was 33.8%; in the assay on OVCAR-4 ovarian, 35.3%; in the assay with SK-OV-3 ovarian, 17.6%; in the assay with IGROV1 ovarian, 39.6%; in the assay on HS 578T breast, 20.3%. For the same molecule, the growth in the assay with NCI/ADR-RES ovarian is 37.6%.

For the origin of these results see PubChem BioAssay (NCI).
